In PubChem BioAssay one finds composite z-score and z-score data, which are given here for 16 compounds.

Molecules are shown by their SMILES. Active and inactive are the calls of the source.

Assay [1] in a line: small molecules captured by biotinylated probe aFSTL3 – biochemical, small-molecule microarray, fluorescence 635/667, stem cell growth factor project, primary screen (AID 1064).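 Also: measures binding of the biotinylated anti-FSTL3 antibody to printed compounds.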 Conditions: higher = more signal.
The nature of assay [2]: binders from COS7 lysate, DM2A8 probe, primary screen, torsin A project, cell lysate, small-molecule microarray, fluorescence 635/667 (AID 1065). The settings on record: higher = more signal, COS7 lysate expressing mutant human TOR1A.
A short description of assay [3]: small molecules captured by biotinylated probe aFGF2 – biochemical, small-molecule microarray, fluorescence 635/667, stem cell growth factor project, primary screen (AID 1067).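 Also: measures binding of biotinylated aFGF2 protein to printed compounds on slides; z-score merges feature fluorescence and signal-to-noise across triplicate slides.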 Conditions: higher = more signal.
Assay [4] in a line: small molecules captured by biotinylated probe aFGF10 – biochemical, small-molecule microarray, fluorescence 635/667, stem cell growth factor project, primary screen (AID 1071).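 Also: score merges 667 nm spot intensity and signal to noise from triplicate slides.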 The settings on record: higher = more signal.
The target in assay [5] is Neurogenic locus notch homolog protein 2 (Homo sapiens) (UniProt Q04721). Description: small molecules binding Notch2 protein – biochemical, small-molecule microarray, 635 nm fluorescence, stem cell growth factors, primary screen (AID 1073). Conditions: higher = more signal.
Sequence of Neurogenic locus notch homolog protein 2 (Homo sapiens) (Q04721 whole entry, looked up, canonical isoform): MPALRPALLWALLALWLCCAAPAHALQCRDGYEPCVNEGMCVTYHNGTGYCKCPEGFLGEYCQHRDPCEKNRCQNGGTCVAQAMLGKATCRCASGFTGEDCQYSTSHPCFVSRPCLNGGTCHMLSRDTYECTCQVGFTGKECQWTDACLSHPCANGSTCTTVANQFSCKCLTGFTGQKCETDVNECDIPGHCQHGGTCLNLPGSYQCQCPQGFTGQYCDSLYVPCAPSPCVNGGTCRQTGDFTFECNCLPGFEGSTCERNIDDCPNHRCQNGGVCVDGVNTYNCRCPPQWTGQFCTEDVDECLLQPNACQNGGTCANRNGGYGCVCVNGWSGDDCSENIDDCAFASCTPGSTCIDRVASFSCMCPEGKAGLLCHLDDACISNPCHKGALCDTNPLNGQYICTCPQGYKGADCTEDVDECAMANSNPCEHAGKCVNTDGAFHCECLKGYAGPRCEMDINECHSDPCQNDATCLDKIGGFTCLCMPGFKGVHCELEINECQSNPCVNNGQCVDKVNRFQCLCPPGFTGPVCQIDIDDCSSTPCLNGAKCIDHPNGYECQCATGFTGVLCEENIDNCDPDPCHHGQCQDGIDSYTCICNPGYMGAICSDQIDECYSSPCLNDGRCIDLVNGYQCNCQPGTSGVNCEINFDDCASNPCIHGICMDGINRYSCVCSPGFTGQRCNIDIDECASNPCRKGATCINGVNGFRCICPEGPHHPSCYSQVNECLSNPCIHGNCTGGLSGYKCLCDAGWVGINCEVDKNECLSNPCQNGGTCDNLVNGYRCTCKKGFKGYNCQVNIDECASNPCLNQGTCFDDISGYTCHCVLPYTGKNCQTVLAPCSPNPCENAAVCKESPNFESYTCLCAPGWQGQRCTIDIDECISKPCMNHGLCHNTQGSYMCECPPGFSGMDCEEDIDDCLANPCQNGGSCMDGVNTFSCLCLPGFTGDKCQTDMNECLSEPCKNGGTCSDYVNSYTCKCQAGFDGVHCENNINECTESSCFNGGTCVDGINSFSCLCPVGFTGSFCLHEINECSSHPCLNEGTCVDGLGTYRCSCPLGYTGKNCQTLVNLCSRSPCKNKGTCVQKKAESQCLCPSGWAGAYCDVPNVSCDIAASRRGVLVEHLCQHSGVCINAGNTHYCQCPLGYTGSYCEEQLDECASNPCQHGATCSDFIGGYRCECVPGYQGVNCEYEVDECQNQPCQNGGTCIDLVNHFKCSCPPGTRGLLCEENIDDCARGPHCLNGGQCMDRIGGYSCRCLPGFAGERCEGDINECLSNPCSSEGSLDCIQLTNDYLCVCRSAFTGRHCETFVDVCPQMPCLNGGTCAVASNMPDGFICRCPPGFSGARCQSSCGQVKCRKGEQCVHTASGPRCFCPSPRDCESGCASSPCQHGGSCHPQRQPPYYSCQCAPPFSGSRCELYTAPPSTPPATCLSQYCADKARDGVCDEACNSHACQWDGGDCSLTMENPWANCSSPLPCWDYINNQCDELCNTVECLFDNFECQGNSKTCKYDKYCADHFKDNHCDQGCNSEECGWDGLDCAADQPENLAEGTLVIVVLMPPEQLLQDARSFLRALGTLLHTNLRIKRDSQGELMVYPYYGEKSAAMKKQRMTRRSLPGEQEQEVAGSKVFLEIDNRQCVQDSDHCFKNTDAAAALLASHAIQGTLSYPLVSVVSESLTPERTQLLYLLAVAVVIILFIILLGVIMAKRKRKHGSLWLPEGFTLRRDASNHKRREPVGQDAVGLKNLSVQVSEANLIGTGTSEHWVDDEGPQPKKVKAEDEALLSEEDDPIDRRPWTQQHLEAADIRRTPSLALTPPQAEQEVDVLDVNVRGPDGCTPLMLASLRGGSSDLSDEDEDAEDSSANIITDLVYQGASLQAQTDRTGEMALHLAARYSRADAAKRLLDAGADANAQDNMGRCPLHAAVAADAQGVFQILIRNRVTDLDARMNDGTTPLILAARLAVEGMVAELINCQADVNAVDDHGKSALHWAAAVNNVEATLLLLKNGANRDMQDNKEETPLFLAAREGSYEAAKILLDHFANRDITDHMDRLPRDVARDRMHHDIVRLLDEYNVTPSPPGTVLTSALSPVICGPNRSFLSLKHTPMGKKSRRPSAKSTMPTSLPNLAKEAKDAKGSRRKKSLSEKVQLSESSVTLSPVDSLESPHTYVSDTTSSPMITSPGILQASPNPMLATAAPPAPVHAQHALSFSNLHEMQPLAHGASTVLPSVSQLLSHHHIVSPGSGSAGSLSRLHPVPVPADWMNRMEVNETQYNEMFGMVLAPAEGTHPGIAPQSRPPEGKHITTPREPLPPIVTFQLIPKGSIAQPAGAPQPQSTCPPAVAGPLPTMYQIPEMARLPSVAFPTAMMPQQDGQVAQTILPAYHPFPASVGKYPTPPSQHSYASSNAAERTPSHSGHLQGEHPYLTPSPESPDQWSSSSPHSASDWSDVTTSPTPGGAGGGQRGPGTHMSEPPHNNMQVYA
Assay [6] has as its target Pro-neuregulin-1, membrane-bound isoform (Homo sapiens) (UniProt Q02297). Description: small molecules binding neuregulin-1 protein – biochemical, small-molecule microarray, fluorescence 635/667, psychiatric disease protein project, primary screen (AID 1075).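 Also: score combines 667 nm spot fluorescence with signal to noise.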 Conditions: NRG1 binding, 635 nm fluorescence, higher = more signal.
Assay [7] concerns Neuregulin-1 EGF-like domain. Description: small molecules binding NRG1 EGF domain – biochemical, small-molecule microarray, 635 nm fluorescence, primary screen (AID 1081).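 Also: binding of the protein to compounds printed on small-molecule microarray slides.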 Conditions: higher = more signal.
Assay [8] is described as follows: FRG1 expression reporter modulators in myotubes – cell-based, C2C12 myotubes, firefly/Renilla luciferase, luminescence, FRG1 inhibition for FSHD, primary screen (AID 1084). The settings on record: FRG1 promoter luciferase, higher = more signal, called active from +8 up or from −8 down.
Assay [9] in a line: small molecules captured by biotinylated probe aFST – biochemical, small-molecule microarray, fluorescence 635/667, stem cell growth factor project, primary screen (AID 1086).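 Also: score merges 667 nm fluorescence with signal-to-noise of each printed compound spot.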 The settings on record: higher = more signal.
Assay [10] can be described thus: binders of probe aHhip on microarray, primary screen, stem cell growth factor project, biochemical, small-molecule microarray, fluorescence 635/667 (AID 1087).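 Also: score merges spot fluorescence at 667nm with spot signal to noise ratio.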 The settings on record: higher = more signal.

Sequence of Pro-neuregulin-1, membrane-bound isoform (Homo sapiens) (Q02297 whole entry, looked up, the tested form may be a part, canonical isoform): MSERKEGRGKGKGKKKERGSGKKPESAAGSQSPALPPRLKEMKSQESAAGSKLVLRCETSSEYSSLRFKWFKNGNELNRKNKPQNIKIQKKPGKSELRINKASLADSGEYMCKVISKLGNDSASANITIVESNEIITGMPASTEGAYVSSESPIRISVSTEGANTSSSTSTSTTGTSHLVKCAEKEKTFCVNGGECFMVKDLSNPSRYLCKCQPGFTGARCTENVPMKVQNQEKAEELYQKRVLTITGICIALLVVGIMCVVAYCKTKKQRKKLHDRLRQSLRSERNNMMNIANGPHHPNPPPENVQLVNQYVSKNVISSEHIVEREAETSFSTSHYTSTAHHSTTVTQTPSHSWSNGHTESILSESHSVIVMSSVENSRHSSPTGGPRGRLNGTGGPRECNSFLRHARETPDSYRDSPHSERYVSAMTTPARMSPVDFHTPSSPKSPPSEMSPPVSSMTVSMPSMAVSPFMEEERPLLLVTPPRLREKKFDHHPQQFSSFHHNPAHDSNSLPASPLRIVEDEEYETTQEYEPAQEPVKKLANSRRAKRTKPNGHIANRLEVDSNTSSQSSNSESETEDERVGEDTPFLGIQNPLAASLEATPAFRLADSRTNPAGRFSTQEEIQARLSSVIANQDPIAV

Consider `C=CCN1C(=O)[C@@]2(O[C@@H](CCn3cc([C@H](O)c4ccccc4)nn3)[C@H]([Si](C)(C)c3ccc(OC)cc3)[C@H]2C)c2cc(N3CCOC3=O)ccc21`, for which the composite z-score in assay [1] was 0.228; in assay [2] it was 0.39; in assay [3], -0.104; in assay [4], 0.105; in assay [5], -0.261; in [6], -0.344. In addition, the figures for the composite z-score in assay [7], in [9] and in assay [10] were 1.1, -0.0319 and -0.0645, respectively. The z-score in assay [8] is -2 (inactive).

For the compound `CCC1=C2CN(Cc3ccccc3Br)[C@@H]([C@@H](O)Cc3ccccc3)C2C=CCC1` (stereo not given in full), the composite z-score was -0.525 in assay [1]; -0.12 in assay [2]; -0.0858 in [3]; 0.528 in assay [4]; 0.814 in assay [5]; 0.421 in assay [6]. Also, the composite z-score in assay [7] is 0.817; in [9], 0.788; in assay [10], 0.0881. Further, the z-score in assay [8] is -1.83 (inactive).

For the compound `COC(=O)C[C@H]1O[C@]2(C(=O)N(Cc3ccccc3)c3ccc(I)cc32)[C@@H](C)[C@@H]1[Si](C)(C)c1ccc(OC)cc1`, the composite z-score in assay [1] was 0.224; in assay [2], -0.529; in assay [3] it was -0.22; in [4], 0.262; in assay [5] it was -0.385; in assay [6], -0.121. Moreover, the composite z-score in assay [7] is -0.241; in assay [9] it was -0.145; in assay [10], -0.16. The z-score in assay [8] was 0.184 (inactive).

For `CCCCCCc1nc(C2CC2)c(C)c2c1[Si](C(C)C)(C(C)C)OC2`, the composite z-score in [1] is 0.411; in assay [2] it was 0.159; in assay [3] it was -0.167; in [4], -0.588; in assay [5] it was -0.923; in assay [6], -0.322. The composite z-score in assay [7] was -0.629; in assay [9], -0.266; in [10] it was -0.0672. Further, the z-score in assay [8] is -0.139 (inactive).

In the case of `COc1cc(CO)cc(I)c1O[C@H]1C=C(C(=O)NCCO)C[C@@H](NCCc2c[nH]c3ccccc23)[C@@H]1O`, the composite z-score in [1] is 0.318; in assay [2], 0.52; in assay [3], 0.0019; in assay [4] it was 1.01; in [5], 0.832; in assay [6], -0.0224. For the same compound, the composite z-score in [7] is 1.01; in assay [9], 0.714; in assay [10] it was -0.184. Also, the z-score in assay [8] is -0.389 (inactive).

On to `COc1cc2c(cc1OC)CN(C(=O)[C@H]1[C@@H]3C(=O)O[C@@H](c4ccccc4)[C@@H](c4ccccc4)N3[C@@H](c3ccc(O)cc3)[C@]13C(=O)Nc1ccc(C#CC4(O)CCCCCC4)cc13)CC2`, for which the composite z-score amounted to 1.75 in assay [1]; 0.457 in assay [2]; 0.567 in [3]; 1.12 in assay [4]; 0.685 in [5]; 2.26 in assay [6]. For the same compound, the composite z-score amounted to 1.33 in assay [7], 2.53 in [9] and 2.29 in [10]. For the same compound, the z-score in assay [8] is -0.21 (inactive).

Turning to `C=CCNC(=O)[C@H]1[C@@H]2C(=O)O[C@@H](c3ccccc3)[C@@H](c3ccccc3)N2[C@@H](c2ccccc2OCCO)[C@]12C(=O)N(C(=O)OCCOC)c1ccc(C#CCC(C(=O)OC)C(=O)OC)cc12`, the composite z-score in assay [1] was -0.257; in assay [2], 0.864; in assay [3] it was 0.0556; in assay [4], 0.408; in [5], 1.34; in [6], 1.47. Further, the values for the composite z-score in [7], in assay [9] and in [10] were 1.22, 0.336 and 0.276, respectively. For the same compound, the z-score in [8] is -0.678 (inactive).

Take `O=C1O[C@H](c2ccccc2)[C@H](c2ccccc2)N2[C@H]1[C@@H](C(=O)NC[C@H](O)c1ccccc1)[C@]1(C(=O)Nc3ccc(C#CC4(O)CCCCCC4)cc31)[C@H]2c1ccc(OCCO)cc1`: the composite z-score was determined as 0.247 in assay [1]; 0.634 in assay [2]; 0.0589 in assay [3]; 0.577 in assay [4]; 1.19 in [5]; 1.02 in [6]. The composite z-score in assay [7] was found to be 1.24; in assay [9] it was 0.388; in assay [10], 0.0024. Further, in assay [8], the z-score is 1.04 (inactive).

As to `COCCOC(=O)N1C(=O)[C@@]2(c3cc(C#CC4(O)CCCCCC4)ccc31)[C@H](C(=O)N1CCCCCCC1)[C@H]1C(=O)O[C@H](c3ccccc3)[C@H](c3ccccc3)N1[C@@H]2c1ccc(O)cc1`, the composite z-score came out at 3.29 in [1]; 0.536 in assay [2]; 0.416 in [3]; 0.345 in [4]; 0.899 in assay [5]; 0.768 in assay [6]. The composite z-score turned out to be 1.2 in [7], 2.81 in assay [9] and 1.11 in assay [10]. Besides, in assay [8], the z-score was -0.492 (inactive).

`Cc1ccc(S[C@]2(C(=O)O)CC(=O)N(Cc3cc(C(F)(F)F)cc(C(F)(F)F)c3)[C@@H]2c2ccc(CO)cc2I)cc1`: the composite z-score is 0.793 in assay [1]; 0.0039 in assay [2]; -0.103 in assay [3]; 0.002 in assay [4]; -1.18 in [5]; 1.28 in assay [6]. Moreover, the composite z-score in assay [7] is 0.603; in assay [9] it was -0.292; in assay [10], 0.0373. Moreover, the z-score in assay [8] is 0.419 (inactive).

As to `C[C@H]1C2[C@H](Cc3ccccc3)NC(=O)[C@]23C(=O)N[C@H](Cc2ccccc2)C(=O)N[C@@H](Cc2ccccc2)C(=O)NC/C=C\C/C=C/C3[C@@H]2O[C@]12C` (stereo not given in full), the composite z-score in [1] is -0.446; in assay [2], 0.107; in assay [3], -0.147; in [4] it was 0.388; in [5], 0.155; in assay [6], -0.384. Further, the composite z-score in assay [7] is -0.199; in assay [9] it was -0.137; in assay [10], 0.122. Also, the z-score in assay [8] is -0.293 (inactive).

On to `O=C1O[C@H](c2ccccc2)[C@H](c2ccccc2)N2[C@H]1[C@@H](C(=O)NC[C@H](O)c1ccccc1)[C@]1(C(=O)Nc3ccc(C#CC4=CCCCC4)cc31)[C@H]2c1ccc(OCCO)cc1`, for which the composite z-score in assay [1] was 0.0854; in assay [2], 0.21; in assay [3], -0.0579; in assay [4] it was 0.423; in assay [5], 1.04; in assay [6], 0.413. For the same compound, the composite z-score in assay [7] came to 1.02; in assay [9], 0.681; in assay [10], 0.136. In addition, the z-score in [8] is 0.315 (inactive).

Turning to `O=C(O)[C@@H]1Cc2c([nH]c3ccccc23)[C@@H](c2ccccc2)N1`, the composite z-score in assay [1] is -0.675; in [2], -0.15; in [3], -0.109; in assay [4], 0.35; in assay [5] it was 0.464; in [6], 0.144. Moreover, the results for the composite z-score in assay [7], in [9] and in assay [10] were 0.125, 0.084 and -0.0522, respectively. Besides, in assay [8], the z-score was -0.608 (inactive).

As to `O=C1c2ccccc2[C@@]2(Cc3ccccc3N(CC(F)(F)F)C2=O)[C@H](c2ccc(CO)cc2)N1C1CCCCC1`, the composite z-score in assay [1] was -0.2; in assay [2] it was 0.438; in [3], -0.0199; in [4], 0.354; in assay [5], 0.455; in [6], 0.492. The composite z-score in [7] is 1.47; in assay [9], -0.415; in assay [10], -0.0618. The z-score in [8] was -0.555 (inactive).

Turning to `COC(=O)c1ccc(C#CC(NP(=O)(c2ccccc2)c2ccccc2)c2ccccc2)cc1` (stereo not given), the composite z-score in [1] was 0.301; in assay [2], -0.214; in assay [3], -0.108; in assay [4], 0.182; in [5] it was 1.87; in assay [6], 1.68. The results for the composite z-score in assay [7], in assay [9] and in assay [10] were 1.36, 1.34 and 2.35, respectively. In [8], the z-score was -0.131 (inactive).

Turning to `C[C@@H]1C=CCC(=O)OC[C@H]2O[C@@H](C=C[C@@H]2O)[C@H](C)C=CCC(=O)OC[C@H]2O[C@H]1C=C[C@@H]2O`, the composite z-score was -0.663 in [1]; 0.919 in assay [2]; -0.113 in assay [3]; 0.526 in assay [4]; 0.16 in assay [5]; -0.0241 in assay [6]. Further, the composite z-score in assay [7] amounted to 0.567; in assay [9], 0.0915; in assay [10], 0.346. In addition, the z-score in assay [8] is -0.274 (inactive).
